17 compounds from ChEMBL document CHEMBL1961873, “Compounds: GSK PKIS; Assays: Nanosyn kinase panel” (2012) can be followed below.

Assay [1] has as its target Leukocyte tyrosine kinase receptor (Homo sapiens) (UniProt P29376). To be noted: at 1 µM.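 Note: each value is the mean inhibition of LTK.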
In assay [2] the target is Tyrosine-protein kinase Lyn (Homo sapiens) (UniProt P07948). Conditions: at 0.1 µM.
Assay [3] shares this target. To be noted: at 1 µM.
For assay [4] the target is unchanged. Conditions: at 0.1 µM. The source holds these as a separate data set.
The target is the same in assay [5]. Conditions: at 1 µM. This is another data set of the same source.
Assay [6] concerns the target T1, Tyrosine-protein kinase Mer (Homo sapiens) (UniProt Q12866).
T1 sequence (whole entry): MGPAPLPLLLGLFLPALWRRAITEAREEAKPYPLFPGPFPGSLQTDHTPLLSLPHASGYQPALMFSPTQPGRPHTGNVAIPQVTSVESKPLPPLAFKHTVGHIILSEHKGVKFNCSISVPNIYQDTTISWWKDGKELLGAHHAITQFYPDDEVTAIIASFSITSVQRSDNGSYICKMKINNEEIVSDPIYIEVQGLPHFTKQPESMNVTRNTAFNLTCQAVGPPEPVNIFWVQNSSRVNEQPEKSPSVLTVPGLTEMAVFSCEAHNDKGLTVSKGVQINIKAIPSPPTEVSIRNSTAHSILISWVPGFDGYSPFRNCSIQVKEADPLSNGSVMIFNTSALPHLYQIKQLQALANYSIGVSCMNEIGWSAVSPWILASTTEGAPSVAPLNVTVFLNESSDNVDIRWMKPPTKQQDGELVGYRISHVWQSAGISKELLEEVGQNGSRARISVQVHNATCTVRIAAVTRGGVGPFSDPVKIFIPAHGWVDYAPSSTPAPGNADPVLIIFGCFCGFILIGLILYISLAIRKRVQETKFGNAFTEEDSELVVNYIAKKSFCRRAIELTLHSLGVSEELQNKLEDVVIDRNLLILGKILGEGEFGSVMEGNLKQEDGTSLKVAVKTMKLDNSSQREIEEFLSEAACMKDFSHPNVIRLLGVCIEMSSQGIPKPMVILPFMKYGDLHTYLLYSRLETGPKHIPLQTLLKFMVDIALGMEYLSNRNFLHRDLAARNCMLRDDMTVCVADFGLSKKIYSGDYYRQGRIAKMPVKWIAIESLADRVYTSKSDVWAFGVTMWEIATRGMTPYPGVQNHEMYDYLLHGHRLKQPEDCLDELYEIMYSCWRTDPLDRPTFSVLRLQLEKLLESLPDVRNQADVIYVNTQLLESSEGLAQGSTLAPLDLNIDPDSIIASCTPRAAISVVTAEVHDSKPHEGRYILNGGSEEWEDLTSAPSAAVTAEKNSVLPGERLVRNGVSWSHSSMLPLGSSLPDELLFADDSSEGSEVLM
To be noted: at 0.1 µM.

The target in assay [7] is T1, Tyrosine-protein kinase Mer (Homo sapiens). To be noted: at 1 µM.
Assay [8] addresses Hepatocyte growth factor receptor (Homo sapiens) (UniProt P08581). To be noted: at 0.1 µM.
The target is the same in assay [9]. Conditions: at 1 µM.
Assay [10] concerns the target T2, Muscle, skeletal receptor tyrosine-protein kinase (Homo sapiens) (UniProt O15146).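 Note: values are mean inhibition of MuSK from the GSK PKIS kinase screening panel.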
T2 sequence (whole entry): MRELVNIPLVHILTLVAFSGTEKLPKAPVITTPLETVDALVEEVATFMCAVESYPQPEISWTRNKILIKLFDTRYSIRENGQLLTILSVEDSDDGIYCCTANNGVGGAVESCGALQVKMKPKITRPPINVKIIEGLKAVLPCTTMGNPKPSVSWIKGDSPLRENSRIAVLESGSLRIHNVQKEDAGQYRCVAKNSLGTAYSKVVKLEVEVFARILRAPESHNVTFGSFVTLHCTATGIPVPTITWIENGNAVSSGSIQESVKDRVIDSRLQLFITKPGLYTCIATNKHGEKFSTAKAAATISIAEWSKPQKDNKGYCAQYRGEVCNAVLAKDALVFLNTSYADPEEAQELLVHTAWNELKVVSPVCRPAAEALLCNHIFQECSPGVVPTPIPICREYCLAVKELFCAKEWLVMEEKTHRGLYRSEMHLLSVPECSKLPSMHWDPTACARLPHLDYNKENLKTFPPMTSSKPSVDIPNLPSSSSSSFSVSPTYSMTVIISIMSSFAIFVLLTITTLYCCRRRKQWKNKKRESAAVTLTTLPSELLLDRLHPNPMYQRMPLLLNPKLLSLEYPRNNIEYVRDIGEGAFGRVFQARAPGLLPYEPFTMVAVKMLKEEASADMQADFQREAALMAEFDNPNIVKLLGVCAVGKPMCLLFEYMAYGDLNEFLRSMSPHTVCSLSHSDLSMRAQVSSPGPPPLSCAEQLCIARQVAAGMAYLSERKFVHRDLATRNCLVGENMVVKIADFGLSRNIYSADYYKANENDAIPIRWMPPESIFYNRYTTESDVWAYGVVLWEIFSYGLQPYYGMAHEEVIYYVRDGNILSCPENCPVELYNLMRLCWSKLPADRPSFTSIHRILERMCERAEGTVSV
Conditions: at 0.1 µM.

The structures appear in SMILES notation.

The inhibition is the drop in the measured response relative to a control, in per cent.

Chain of Leukocyte tyrosine kinase receptor (Homo sapiens) (P29376 whole entry): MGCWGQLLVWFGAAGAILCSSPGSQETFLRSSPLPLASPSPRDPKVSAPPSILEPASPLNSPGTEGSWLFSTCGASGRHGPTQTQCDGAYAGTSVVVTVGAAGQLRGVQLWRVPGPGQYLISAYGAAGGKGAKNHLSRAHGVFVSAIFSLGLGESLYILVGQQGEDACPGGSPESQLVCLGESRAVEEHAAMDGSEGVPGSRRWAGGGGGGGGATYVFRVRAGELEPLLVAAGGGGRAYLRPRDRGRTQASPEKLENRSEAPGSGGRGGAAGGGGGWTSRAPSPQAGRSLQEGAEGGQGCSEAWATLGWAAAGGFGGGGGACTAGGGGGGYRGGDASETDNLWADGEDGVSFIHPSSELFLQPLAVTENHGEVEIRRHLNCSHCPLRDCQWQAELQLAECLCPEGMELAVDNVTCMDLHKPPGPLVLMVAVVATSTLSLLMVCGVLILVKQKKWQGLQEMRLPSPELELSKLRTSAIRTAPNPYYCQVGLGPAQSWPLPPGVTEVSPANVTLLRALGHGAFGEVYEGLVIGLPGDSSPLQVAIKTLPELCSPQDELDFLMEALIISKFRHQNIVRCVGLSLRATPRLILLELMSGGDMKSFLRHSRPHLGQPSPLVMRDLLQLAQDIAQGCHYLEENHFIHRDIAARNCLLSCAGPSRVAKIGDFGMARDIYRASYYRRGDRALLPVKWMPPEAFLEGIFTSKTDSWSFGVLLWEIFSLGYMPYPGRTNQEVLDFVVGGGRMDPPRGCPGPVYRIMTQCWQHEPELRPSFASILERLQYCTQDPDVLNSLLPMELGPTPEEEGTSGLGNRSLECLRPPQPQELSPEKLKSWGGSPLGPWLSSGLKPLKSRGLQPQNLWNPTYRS
Chain of Tyrosine-protein kinase Lyn (Homo sapiens) (P07948 2-512 limits assumed): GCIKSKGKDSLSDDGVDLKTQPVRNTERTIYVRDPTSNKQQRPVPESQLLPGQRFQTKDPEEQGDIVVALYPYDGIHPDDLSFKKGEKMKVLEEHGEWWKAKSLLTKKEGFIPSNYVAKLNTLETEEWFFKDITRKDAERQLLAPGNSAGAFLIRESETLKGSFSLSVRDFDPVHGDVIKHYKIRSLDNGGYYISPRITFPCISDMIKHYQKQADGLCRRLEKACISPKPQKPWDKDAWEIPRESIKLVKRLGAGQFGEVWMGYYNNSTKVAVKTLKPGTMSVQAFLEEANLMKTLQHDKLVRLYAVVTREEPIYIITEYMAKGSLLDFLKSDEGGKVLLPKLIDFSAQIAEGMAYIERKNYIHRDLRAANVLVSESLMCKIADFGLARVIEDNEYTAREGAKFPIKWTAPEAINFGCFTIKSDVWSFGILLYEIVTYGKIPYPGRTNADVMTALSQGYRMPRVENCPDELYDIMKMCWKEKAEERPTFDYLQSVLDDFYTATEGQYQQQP
Chain of Hepatocyte growth factor receptor (Homo sapiens) (P08581 whole entry): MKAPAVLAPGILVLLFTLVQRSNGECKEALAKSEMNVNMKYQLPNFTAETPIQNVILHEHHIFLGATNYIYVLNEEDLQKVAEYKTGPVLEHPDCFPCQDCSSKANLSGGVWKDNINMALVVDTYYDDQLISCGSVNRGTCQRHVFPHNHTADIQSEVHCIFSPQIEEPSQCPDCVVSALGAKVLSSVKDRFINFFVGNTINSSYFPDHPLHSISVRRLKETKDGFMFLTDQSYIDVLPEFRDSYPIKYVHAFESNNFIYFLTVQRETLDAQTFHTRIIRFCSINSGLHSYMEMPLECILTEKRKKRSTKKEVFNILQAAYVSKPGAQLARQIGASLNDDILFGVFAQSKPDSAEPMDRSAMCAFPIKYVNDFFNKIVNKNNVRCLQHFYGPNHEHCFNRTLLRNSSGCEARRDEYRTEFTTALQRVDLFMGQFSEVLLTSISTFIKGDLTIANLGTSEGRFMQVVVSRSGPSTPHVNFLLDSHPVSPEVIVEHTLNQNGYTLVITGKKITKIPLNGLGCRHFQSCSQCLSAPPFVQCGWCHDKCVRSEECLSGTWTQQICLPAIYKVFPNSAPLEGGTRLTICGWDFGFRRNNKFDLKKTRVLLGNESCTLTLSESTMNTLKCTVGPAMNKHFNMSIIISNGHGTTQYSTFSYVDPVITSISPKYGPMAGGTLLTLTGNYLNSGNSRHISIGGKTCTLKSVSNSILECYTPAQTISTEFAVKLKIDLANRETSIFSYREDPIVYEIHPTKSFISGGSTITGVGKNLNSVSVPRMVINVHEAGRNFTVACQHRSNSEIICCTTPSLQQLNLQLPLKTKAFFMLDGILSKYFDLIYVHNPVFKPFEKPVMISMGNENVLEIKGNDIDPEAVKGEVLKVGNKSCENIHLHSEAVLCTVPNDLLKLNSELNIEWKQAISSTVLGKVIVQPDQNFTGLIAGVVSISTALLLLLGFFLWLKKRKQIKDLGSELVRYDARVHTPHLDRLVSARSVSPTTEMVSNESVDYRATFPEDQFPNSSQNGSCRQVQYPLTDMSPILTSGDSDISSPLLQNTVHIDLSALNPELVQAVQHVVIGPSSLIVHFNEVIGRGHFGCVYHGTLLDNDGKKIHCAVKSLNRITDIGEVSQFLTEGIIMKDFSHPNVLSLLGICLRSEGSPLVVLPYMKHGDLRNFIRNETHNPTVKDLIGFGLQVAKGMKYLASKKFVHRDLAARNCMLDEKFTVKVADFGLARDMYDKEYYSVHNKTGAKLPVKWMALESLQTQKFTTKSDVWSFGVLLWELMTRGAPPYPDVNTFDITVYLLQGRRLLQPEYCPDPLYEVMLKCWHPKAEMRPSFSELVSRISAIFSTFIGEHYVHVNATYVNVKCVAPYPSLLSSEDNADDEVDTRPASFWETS

As to `COc1ccc(-c2nn3ncccc3c2-c2ccnc(Nc3ccc(Cl)c(C(F)(F)F)c3)n2)cc1`, the inhibition in assay [1] was 2.96%; in assay [2] it was 2.95%; in assay [3], 7.79%; in assay [4], 2.39%; in assay [5], 7.64%; in assay [6], 0.1%. For the same compound, the inhibition in [7] worked out at 0.41%; in assay [8], 7.55%; in [9], 4.08%; in assay [10] it was 2.01%.
As to `CCn1c(-c2nonc2N)nc2cnc(Oc3cccc(NC(=O)c4ccc(OCCN5CCOCC5)cc4)c3)cc21`, the inhibition in assay [1] was found to be 1.51%; in assay [2] it was 5.8%; in assay [3], 4.87%; in [4] it was 3.05%; in assay [5], 2.62%; in assay [6] it was 1.1%. Moreover, the inhibition in assay [7] came to 2.56%; in assay [8], 3.9%; in assay [9], 7.84%; in assay [10], 2.09%.
Regarding `N#Cc1c(NC(=O)c2cccc3ccccc23)sc2c1CCCC2`, the inhibition in assay [1] is 2.53%; in assay [2], 4.91%; in assay [3], 5.68%; in assay [4], 2.96%; in assay [5] it was 3.7%; in assay [6], 0.86%. The inhibition in assay [7] was 1.53%; in assay [8], 3.61%; in assay [9], 7.33%; in assay [10] it was 3.62%.
On to `Cc1cc(O)cc(C)c1/C=C/c1cncc(-c2nn[nH]n2)c1`, for which the inhibition in assay [1] came out at 27.8%; in [2] it was 21.9%; in assay [3], 78.4%; in assay [4], 17%; in [5], 73.9%; in assay [6], 2.28%. Moreover, the inhibition in assay [7] turned out to be 5.61%; in assay [8] it was 3.29%; in assay [9], 8.95%; in assay [10] it was 2.58%.
Take `CNC(=O)c1cncc(/C=C/c2c(Cl)cccc2Cl)c1`: the inhibition was found to be 5.04% in assay [1]; 11.1% in [2]; 48.7% in assay [3]; 7.62% in assay [4]; 43.5% in assay [5]; 2.3% in assay [6]. Besides, the inhibition in [7] was found to be 2.24%; in assay [8] it was 2.67%; in [9], 1.88%; in assay [10], 3.75%.
For the compound `COc1cc2ncn(-c3cc(OCc4ccccc4C(F)(F)F)c(C(N)=O)s3)c2cc1OC`, the inhibition in assay [1] came to 4.35%; in assay [2] it was 6.12%; in assay [3], 21.5%; in assay [4], 3.89%; in assay [5], 17.4%; in assay [6], 2.08%. The inhibition in assay [7] was 9.28%; in assay [8], 4.37%; in assay [9] it was 19.5%; in assay [10] it was 11%.
On to `CCCN1CCC=C(c2ccc(Nc3nc(Nc4ccccc4C(N)=O)c4cc[nH]c4n3)c(C)c2)C1`, for which the inhibition in assay [1] was 93.9%; in assay [2] it was 2.75%; in assay [3], 6.69%; in assay [4], -0.18%; in assay [5] it was 2.97%; in assay [6] it was 1.4%. The inhibition in assay [7] came to 10.5%; in assay [8], 6.76%; in assay [9], 13.1%; in [10], 4.95%.
`COc1ccc(-c2coc3ncnc(N)c23)cc1`: the inhibition in assay [1] amounted to 2.3%; in assay [2], 5.38%; in assay [3], 5.54%; in assay [4], 3.09%; in assay [5], 7.61%; in [6] it was 2.63%. The inhibition in assay [7] came out at 2.9%; in assay [8], 10%; in assay [9], 6.47%; in assay [10] it was 4.06%.
As to `CS(=O)(=O)CCNCc1ccc(-c2ccc3ncnc(Nc4ccc(OCc5cccc(F)c5)c(C(F)(F)F)c4)c3c2)o1`, the inhibition in assay [1] was 3.49%; in [2] it was 6.53%; in [3] it was 6.94%; in assay [4], 3.88%; in assay [5] it was 4.94%; in [6] it was 1.14%. Moreover, the inhibition in [7] turned out to be 0.83%; in [8], 7.18%; in assay [9], 3.55%; in assay [10], 3.27%.
Regarding `CC(=O)Nc1cccc(C#Cc2cncnc2Nc2ccc(OCc3cccc(F)c3)c(Cl)c2)n1`, the inhibition is 1.48% in [1]; 0.69% in [2]; 4.88% in [3]; 0.67% in assay [4]; 3.79% in assay [5]; -0.16% in assay [6]. For the same compound, the inhibition in assay [7] was 0.67%; in assay [8], -2.7%; in assay [9], 2.91%; in assay [10], 2.44%.
Regarding `COC(=O)Nc1nc2cc(Oc3cccc(NC(=O)Nc4cc(C(F)(F)F)ccc4F)c3)ccc2[nH]1`, the inhibition was 24.9% in assay [1]; 7.9% in [2]; 45.9% in assay [3]; 5.64% in assay [4]; 41.6% in assay [5]; -1.21% in assay [6]. The inhibition in assay [7] is -0.14%; in [8], 1%; in [9], 0.32%; in assay [10] it was 4.58%.
Turning to `CS(=O)(=O)CCNCc1ccc(-c2ccc3ncnc(Nc4ccc(OCc5ccccc5)c(Cl)c4)c3c2)o1`, the inhibition in assay [1] is 4.23%; in assay [2], 1.21%; in assay [3], 6.25%; in assay [4], 1.19%; in assay [5], 5.08%; in [6], 4.37%. Besides, the inhibition in assay [7] came to 30.6%; in [8], 5.04%; in assay [9], 7.4%; in assay [10], 3.89%.
As for `Cc1nn(C)c2cc(N(C)c3ccnc(Nc4cccc(S(N)(=O)=O)c4)n3)ccc12`, the inhibition was 29% in assay [1]; 13.6% in [2]; 51.3% in assay [3]; 9.71% in assay [4]; 46.8% in assay [5]; 2.42% in [6]. The inhibition in assay [7] was 18.8%; in [8], 7.18%; in assay [9] it was 37.1%; in [10], 2.31%.
Take `O=C1NC(=O)C(c2cccc(Cl)c2)=C1Nc1ccc(O)c(Cl)c1`: the inhibition in [1] is 0.35%; in [2], 1.27%; in [3] it was 3.18%; in assay [4], 0.38%; in [5], 3.63%; in assay [6], -0.5%. In addition, the inhibition in assay [7] was determined as 3.08%; in assay [8], 0.77%; in assay [9], 3.7%; in assay [10], 0.25%.
With `Nc1nc(-c2ccccn2)c(-c2ccc3ncccc3n2)s1`, the inhibition in [1] was found to be 2.34%; in assay [2] it was 4.59%; in [3], 4.44%; in [4], 2.14%; in assay [5] it was 3.06%; in [6], 0.73%. The inhibition was 4.5% in assay [7], 2.46% in assay [8], 9.52% in [9] and 3.99% in assay [10].
In the case of `O=C1Nc2ccc(C(=O)c3ccco3)cc2C1=Cc1cc(Cl)c(O)c(Cl)c1`, the inhibition stood at 44.2% in assay [1]; 5.67% in [2]; 18.9% in [3]; 2.95% in assay [4]; 16.2% in assay [5]; 1.35% in assay [6]. Also, the inhibition turned out to be 4.42% in [7], 2.06% in assay [8], 15.7% in assay [9] and 4.03% in [10].
As to `Nc1ncnc2occ(-c3ccc(NC(=O)Nc4cc(C(F)(F)F)cc(C(F)(F)F)c4)cc3)c12`, the inhibition worked out at 23.7% in [1]; 4.96% in assay [2]; 37% in assay [3]; 3.86% in assay [4]; 34% in assay [5]; 0.69% in assay [6]. In addition, the inhibition is 14.4% in assay [7], -0.72% in assay [8], 10.3% in assay [9] and 77.6% in assay [10].
